# From PubChem BioAssay
# Only some compounds are listed: those with a hit (about 4.2% of all), similar ones and a draw of the others.
# Mito fusion act – blocks mitochondrial division or promotes mitochondrial fusion; S. cerevisiae fusion-defective mutant growth rescue, CellTiterGlo 48 h; Potency, µM (top dose mostly 46.1 µM), without a hit: at the top dose growth rescue (activation), most hits filed as activators; 0.23% of 320,000 active; AID 485298; further: % of control where 0% means no effect; nearly all actives have a fitted effect of over 45% in size
#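 Compounds are tested for their ability to restore growth of mitochondrial fusion-defective yeast strains at non-permissive 37C in YPEG medium over 48 hours. Viability is quantified by luciferase luminescence.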
# a7 integrin act – activators of alpha7 integrin expression for muscular dystrophy | alpha7betagal myoblasts, beta-gal FDG fluorescence, 48 h | Potency, µM (series often up to 38.3 µM), for the others: top-dose activation, usual class: activators | 0.064% of 350,000 active | AID 624291;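 further: 100% = response of the positive control SU9516; nearly all actives have a fitted effect of over 60% in size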
#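 alpha7betagal+/- myoblasts (passage 13, 250/well) treated 48 h at 37C with compounds at 1:260 dilution of DMSO stock. Lysed, then beta-galactosidase activity read as FDG fluorescence (ex 480/em 540) after 30 min, with pre-read for autofluorescence.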
# MCF10A rereplic – DNA re-replication induction in MCF 10a cells. MCF 10A DNA re-replication, Hoechst nuclear intensity, 48 h. Potency, µM (top dose mostly 46.1 µM), inactives show at the top dose activity, positive = re-replication, actives largely listed as activators. 2.9% of 350,000 active. AID 624296; further: % of control where 0% means no effect; nearly all actives have a fitted effect of over 50% in size
# SW480 rereplic – inducers of DNA re-replication in SW480 colon cancer cells; SW480 DNA re-replication, Hoechst DNA content imaging, 48 h; AID 624297; Potency, µM (highest dose often 46.1 µM), inactives show top-dose re-replication activation, most hits filed as activators; 1.8% of 340,000 active; further: % of control where 0% means no effect; nearly all actives have a fitted effect of over 55% in size
#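 Compounds, transferred as 23 nL by pin tool, were incubated with cells for 48 hr; DNA content per nucleus was then quantified by Hoechst staining and fluorescence plate imaging.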
# AT treatment – potential ataxia-telangiectasia treatments restoring KAP-1 phosphorylation. AID 485349. Potency, µM (highest dose often 57.5 µM), inactives show at the highest dose activation, most hits filed as activators. F2112 A-T fibroblasts, KAP-1 phosphorylation AlphaLISA; neocarzinostatin DNA damage 30 min before lysis. 0.19% of 320,000 active; further: % of control where 0% means no effect; nearly all actives have a fitted effect of over 45% in size
#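 ATM-like activity read as KAP-1 phosphorylation via AlphaLISA donor/acceptor antibody pairs after lysis and 6 hr at 25C. Cells were ATM-null patient fibroblasts (F2112, hTERT), dosed 60 min, then exposed to the DSB inducer NCS for 30 min.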
# * marks the source's active call; other numbers are inactive results; ? = inconclusive; · = not tested or not shown. The call rests on the fitted dose curve; in most records, active means well fitted activation curve with a large enough effect; inconclusive means small, poorly fitted or top-dose-only effect; inactive means no such curve, though single readings can be large or run the other way. Potency means the concentration at half of the fitted maximal effect.
SMILES,Mito fusion act,a7 integrin act,MCF10A rereplic,SW480 rereplic,AT treatment
Cc1cc(-c2ccccc2)nc(SCC(=O)c2cccc([N+](=O)[O-])c2)n1,6%,-3%,?,16µM*,5%
C#CC[N+](C)(C)CCCCCCCCC,5%,11%,9.2µM*,?,2%
COc1cccc(C(=Cc2ccc([N+](=O)[O-])cc2)C(=O)O)c1,·,1%,·,·,·
CC(C)(C)C(=O)Nc1nnc(SCc2cccc(F)c2)s1,5%,0%,0.65µM*,-10%,-2%
COc1cc(NC(=O)CSc2nc3c(c(=O)[nH]2)CCCC3)cc(OC)c1OC,-7%,10%,1%,-8%,2%
COc1ccc(S(=O)(=O)Nc2cccc3c2O[C@H](CN(C)CC2CCCCC2)[C@@H](C)CN([C@H](C)CO)C3=O)cc1,·,-16%,2%,0%,8%
C=CCOc1c(Br)cc(/C=C2\SC(=Nc3ccccc3)NC2=O)cc1OC,2%,-30%,?,19%,-2%
Cc1ccc(Cl)cc1NC(=O)CCNC(=O)N1CC(=O)Nc2ccccc21,-9%,0%,12%,?,6%
COc1ccc(-c2noc(CCC(=O)NC3CCCCCC3)n2)cc1OC,·,-2%,·,·,·
O=S(=O)(NCC(O)c1ccccc1)c1ccc(-c2ccccn2)s1 (stereo not drawn),0%,7%,?,23µM*,10%
Clc1nc(-c2cccnc2)nc2scc(-c3ccccc3)c12,3%,-61%,16µM*,12µM*,-2%
Cc1nn(-c2ccccc2)nc1C(=O)Nc1cccc(C(=O)NC2CC2)c1,·,-5%,·,·,·
CCCCNc1c(C(=O)OCC)c(C)nc2c1cnn2CC,23µM*,·,?,-109%,·
Cc1ccc(/C=N/NC(=O)c2cc(C3CC3)nc3ccccc23)o1,3%,-2%,5.8µM*,21µM*,-8%
O=C(COC(=O)c1cccc(Cl)c1Cl)NC1CCCC1,21%,-13%,-13%,-15%,18µM*
COc1ccc(NC(=O)c2cccc3c(Br)cccc23)cc1,0%,11%,?,2%,1%
Cc1cc(OCC(=O)Nc2c(C(C)C)cccc2C(C)C)no1,·,6%,·,·,·
CC(=O)c1ccc(Nc2cc(C)nc3c(C)cccc23)cc1,0%,-13%,23µM*,1.2µM*,0%
CNC(=O)C1CN(C(=O)c2nn(Cc3ccccc3)c(=O)c3ccccc23)c2ccccc2O1 (stereo not drawn),·,21%,·,·,·
CCn1c(=O)c2ccccc2n2c(SCC(N)=O)nnc12,3%,-22%,-13%,-1%,5%
Cc1cccc(C(=O)N2CCc3cc(-c4csc(NC(=O)CN5CCCC5)n4)ccc32)c1,24%,-35%,16µM*,?,2%
COc1cc2ccc(=O)oc2c(O)c1OCC=C(C)C,9%,-25%,-10%,2.1µM*,4%
O=C1NC(Cc2c[nH]c3ccccc23)C(=O)N1Cc1ccc(CN2C(=O)NC(Cc3c[nH]c4ccccc34)C2=O)cc1 (stereo not drawn),2%,17%,21µM*,27%,6%
CCOc1ncccc1C(=O)Nc1ccc(Cl)cc1,15%,1%,?,11%,0%
CN=Cc1nc(-c2ccccc2)oc1O,2%,21%,-1%,-6%,-3%
Cc1onc(-c2ccccc2Cl)c1C(=O)Nc1cccc2cccnc12,?,-35%,8.2µM*,13%,3%
